# Source: PubChem BioAssay (Tox21)
# “And” between values parts separate entries of the source, which are not always exact repeats. Equal values may be shown once. Records with an inconclusive call do not appear. Where a call stands in place of a potency, no number is given. More than one record can exist for a structure, and the calls need not agree. The source made the active and inactive calls. Calls follow the shape of the full dose curve.
# Molecular target: Retinoic acid receptor RXR-alpha (Homo sapiens) (UniProt P19793)
# Assay: qHTS assay to identify small molecule agonists of the RXR signaling pathway (AID 1159527); also: nearly all actives have a fitted effect of over 35% in size
# Conditions: HEK293T RXRa-UAS-bla, beta-lactamase ratio, 16 h; series mostly up to 76.8 µM
# Description: U.S. Tox21 Program National Center for Advancing Translational Sciences [NCATS] NIH Chemical Genomics Center [NCGC] U.S. Environmental Protection Agency [EPA] National Institutes of Environmental Health Sciences [NIEHS] National Toxicology Program [NTP] U.S. Food and Drug Administration [FDA] Tox21 Assay Overview: The Retinoid X receptor (RXR), a nuclear hormone receptor expressed in liver, spleen, placenta, epidermis, central nervous system. These receptors are able to form homo and heterodimers with other nuclear receptors and due to this heterodimerizing ability, RXR functions as master regulators producing diverse physiological effects. Three subtypes of RXR exist; alpha, beta and gamma. Retinoid X receptor alpha (RXR-alpha) has potential roles in metabolic signaling pathways, skin alopecia, dermal cysts, cardiac development, insulin sensitization etc. Therefore screening environmental chemicals on RXR-alpha signaling can be used for the studies focused on such therapeutic applications. For quantification of RXR-alpha ligands signaling, GeneBLAzer RXR alpha-UAS-bla HEK 293T (Life Technologies, Carlsbad, CA) cells containing a beta-lactamase reporter-gene under control of Retinoid X receptor-alpha response element were used to screen Tox21 10K library.
# Tox21 Assay Protocol Summary: RXR-alpha HEK 293T cells were dispensed at 2,000 cells/6 uL of assay medium containing 2% charcoal-stripped FBS using a Multidrop Combi (ThermoFisher Scientific, Waltham, MA) dispenser. The assay was performed in black wall/clear-bottom 1536-well plates (Greiner Bio-One North America Inc. Monroe, NC). 9-cis retinoic acid was used as a positive control in the agonist mode screen. After the assay plates were incubated at 37 C and 5% CO2 for 5 hr, 23 nL of compounds dissolved in DMSO, positive controls or DMSO only were transferred to the assay plate by a Pintool station (Kalypsys, San Diego, CA). The assay plates were incubated at 37 C and 5% CO2 for 16 hr. One uL of LiveBLAzer B/G FRET substrate (Life Technologies) was added using a Flying Reagent Dispenser (Aurora Discovery, San Diego, CA) and the plates were incubated at room temperature for 2 hr. Fluorescence intensity (405 nm excitation, 460/530 nm emission) was measured using an Envision plate reader (PerkinElmer, Shelton, CT).
# Potency is read from the fitted curve at half-maximal effect.
# Chain of Retinoic acid receptor RXR-alpha (Homo sapiens) (P19793 whole entry, looked up): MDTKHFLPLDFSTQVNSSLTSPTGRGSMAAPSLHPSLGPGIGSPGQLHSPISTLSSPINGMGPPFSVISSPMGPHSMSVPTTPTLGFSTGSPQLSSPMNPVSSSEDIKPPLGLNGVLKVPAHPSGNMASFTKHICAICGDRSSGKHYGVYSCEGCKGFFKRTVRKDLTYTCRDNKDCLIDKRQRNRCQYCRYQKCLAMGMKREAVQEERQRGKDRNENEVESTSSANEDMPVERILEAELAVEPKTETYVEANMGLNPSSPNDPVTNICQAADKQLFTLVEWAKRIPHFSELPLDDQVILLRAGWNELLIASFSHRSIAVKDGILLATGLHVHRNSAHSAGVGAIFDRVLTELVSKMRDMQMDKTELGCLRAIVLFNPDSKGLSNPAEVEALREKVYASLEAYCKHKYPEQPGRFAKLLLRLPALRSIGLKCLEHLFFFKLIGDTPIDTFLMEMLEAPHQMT
row,Structure (SMILES),Potency
1,O=C(c1ccccc1)C(O)c1ccccc1 (stereo not given),inactive and 38.9 µM (active)
2,O=C(O)c1[nH]n(-c2ccc(S(=O)(=O)O)cc2)c(=O)c1N=Nc1ccc(S(=O)(=O)O)cc1,inactive
3,CC(O)C(=O)O (stereo not given),inactive
4,O=C(O)CCCCC(=O)O,inactive
5,CC1(C)[C@@H]2CC[C@@]1(C)C(=O)C2,inactive
6,O=C(O)c1cc(N=Nc2ccc(S(=O)(=O)Nc3ccccn3)cc2)ccc1O,inactive
7,Nc1ccc(O)c(C(=O)O)c1,inactive
8,Cc1ccc(C)c(OCCCC(C)(C)C(=O)O)c1,inactive
9,CCCCC1C(=O)N(c2ccccc2)N(c2ccccc2)C1=O,inactive
10,O=C(O)CCCCCCCC(=O)O,inactive
11,NC(=O)NC1NC(=O)NC1=O (stereo not given),inactive
12,O=NO,inactive
13,OCCc1ccccc1,inactive
14,CCC1(c2ccccc2)C(=O)NCNC1=O,inactive
15,O=C(O)c1cccc([N+](=O)[O-])c1,inactive
16,O=c1cc[nH]c(=S)[nH]1,493 nM (active) and inactive
17,Nc1ccc(S(=O)(=O)c2ccc(N)cc2)cc1,inactive
18,COc1c2occc2cc2ccc(=O)oc12,inactive
19,NC(N)=NC(=O)c1nc(Cl)c(N)nc1N,inactive
20,Cc1cn([C@H]2C[C@H](N=[N+]=[N-])[C@@H](CO)O2)c(=O)[nH]c1=O,inactive

row,Structure (SMILES),Potency
1,Cn1c(=O)c2[nH]cnc2n(C)c1=O,13.8 µM (active) and inactive
2,NNC(=O)c1ccncc1,inactive
3,Nc1ccn([C@H]2CC[C@@H](CO)O2)c(=O)n1,inactive
4,CC(O)CO (stereo not given),inactive
5,COc1ccc2[nH]cc(CCNC(C)=O)c2c1,inactive
6,N=C(N)c1ccc(OCCCCCOc2ccc(C(=N)N)cc2)cc1,inactive
7,NC(=O)c1ccccc1O,inactive
8,CCCN(CCC)S(=O)(=O)c1ccc(C(=O)O)cc1,inactive
9,NC(N)=O,inactive
10,O=c1ccc2ccccc2o1,inactive
11,Cc1ccc(S(=O)(=O)NC(=O)NN2CCCCCC2)cc1,inactive
12,O=S(=O)(O)c1ccc2cc(O)ccc2c1,inactive
13,O=C1CN(/N=C/c2ccc([N+](=O)[O-])o2)C(=O)N1,inactive
14,CC(=O)Nc1nnc(S(N)(=O)=O)s1,inactive
15,CC(=O)OCC(COC(C)=O)OC(C)=O,inactive
16,Cc1cc(=O)n(-c2ccccc2)n1C,inactive
17,C1N2CN3CN1CN(C2)C3,inactive
18,Cc1ccc(O)cc1,inactive
19,CC(O)CN(CCN(CC(C)O)CC(C)O)CC(C)O (stereo not given),inactive
20,Oc1ccc(/C=C/c2cc(O)cc(O)c2)cc1,inactive
